Test results published in article PMC7862700, “An all-to-all approach to the identification of sequence-specific readers for epigenetic DNA modifications on cytosine”.

Key:
Assay in all cases: DAPPL (digital affinity profiling via proximity ligation, sequencing); 10 mM Tris-HCl pH 7.5, 50 mM NaCl, 1 mM DTT, 4% glycerol, room temperature, 30 min; GST-TFs on glutathione beads, 16-mer random dsDNA library, 0.1% formaldehyde crosslink after washing; high values mean tight binding
FLI1 = target: T1, FLI1 (Homo sapiens, UniProt Q01543 1-452); settings: protein: recombinant; tags: N-terminal GST; dsDNA, one strand shown
T1 sequence: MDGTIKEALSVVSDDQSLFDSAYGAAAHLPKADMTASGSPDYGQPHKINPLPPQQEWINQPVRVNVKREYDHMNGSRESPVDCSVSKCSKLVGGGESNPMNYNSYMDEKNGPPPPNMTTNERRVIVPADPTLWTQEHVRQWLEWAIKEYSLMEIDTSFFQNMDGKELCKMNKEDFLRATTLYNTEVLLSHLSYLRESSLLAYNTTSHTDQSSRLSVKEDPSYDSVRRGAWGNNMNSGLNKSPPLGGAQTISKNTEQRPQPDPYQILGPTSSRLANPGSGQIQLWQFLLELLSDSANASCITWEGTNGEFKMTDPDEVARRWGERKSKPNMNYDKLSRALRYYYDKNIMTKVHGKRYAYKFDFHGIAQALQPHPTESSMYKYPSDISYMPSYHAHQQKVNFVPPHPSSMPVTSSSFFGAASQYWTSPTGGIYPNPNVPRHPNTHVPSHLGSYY
Outline: (§1)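 A tag-only sample was pooled with DNA-barcoded human transcription factors that had been expressed in yeast as GST fusions and captured on glutathione beads. The pools were incubated for 30 min at room temperature with 200 nmole of a random double-stranded 16-mer DNA library in Tris/NaCl/DTT/glycerol buffer, then washed, crosslinked with 0.1% formaldehyde, proximity-ligated (BsaI/T4 ligase, 1 h, 37 °C), PCR-amplified and sequenced on an Illumina NextSeq500. Binding signal is each hexamer's read frequency for a factor divided by its frequency for the tag-only sample.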

ELK1 = target: T2, ELK1 (Homo sapiens, UniProt P19419 1-428); settings: protein: recombinant; tags: N-terminal GST; dsDNA, one strand shown
T2 sequence: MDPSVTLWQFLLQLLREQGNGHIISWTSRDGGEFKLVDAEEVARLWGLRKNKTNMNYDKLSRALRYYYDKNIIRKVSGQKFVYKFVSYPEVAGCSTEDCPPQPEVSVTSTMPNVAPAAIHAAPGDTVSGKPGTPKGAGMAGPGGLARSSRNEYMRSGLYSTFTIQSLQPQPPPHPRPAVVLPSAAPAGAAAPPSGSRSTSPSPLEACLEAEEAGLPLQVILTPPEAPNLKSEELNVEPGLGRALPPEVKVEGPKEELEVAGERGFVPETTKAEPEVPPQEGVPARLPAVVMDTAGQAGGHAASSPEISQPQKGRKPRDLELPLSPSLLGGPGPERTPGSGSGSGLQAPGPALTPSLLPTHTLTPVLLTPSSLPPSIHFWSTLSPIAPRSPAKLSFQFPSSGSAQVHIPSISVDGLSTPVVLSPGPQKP
Outline: as §1

GABPA = target: T3, GABPA (Homo sapiens, UniProt Q06546 1-454); settings: protein: recombinant; tags: N-terminal GST; dsDNA, one strand shown
T3 sequence: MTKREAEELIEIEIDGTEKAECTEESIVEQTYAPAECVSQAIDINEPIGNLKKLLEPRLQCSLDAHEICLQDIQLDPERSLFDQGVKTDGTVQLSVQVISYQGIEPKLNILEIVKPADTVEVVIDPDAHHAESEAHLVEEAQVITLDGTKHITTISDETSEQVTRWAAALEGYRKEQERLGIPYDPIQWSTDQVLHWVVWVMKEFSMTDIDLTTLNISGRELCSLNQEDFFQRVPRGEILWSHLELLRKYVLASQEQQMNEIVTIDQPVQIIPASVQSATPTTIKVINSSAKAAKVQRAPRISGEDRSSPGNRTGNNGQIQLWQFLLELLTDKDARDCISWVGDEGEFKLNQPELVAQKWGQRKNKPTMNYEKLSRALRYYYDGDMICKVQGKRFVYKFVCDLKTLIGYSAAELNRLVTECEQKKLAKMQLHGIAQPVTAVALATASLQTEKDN
Outline: as §1

ERG = target: T4, ERG (Homo sapiens, UniProt P11308 1-479); settings: protein: recombinant; tags: N-terminal GST; dsDNA, one strand shown
T4 sequence: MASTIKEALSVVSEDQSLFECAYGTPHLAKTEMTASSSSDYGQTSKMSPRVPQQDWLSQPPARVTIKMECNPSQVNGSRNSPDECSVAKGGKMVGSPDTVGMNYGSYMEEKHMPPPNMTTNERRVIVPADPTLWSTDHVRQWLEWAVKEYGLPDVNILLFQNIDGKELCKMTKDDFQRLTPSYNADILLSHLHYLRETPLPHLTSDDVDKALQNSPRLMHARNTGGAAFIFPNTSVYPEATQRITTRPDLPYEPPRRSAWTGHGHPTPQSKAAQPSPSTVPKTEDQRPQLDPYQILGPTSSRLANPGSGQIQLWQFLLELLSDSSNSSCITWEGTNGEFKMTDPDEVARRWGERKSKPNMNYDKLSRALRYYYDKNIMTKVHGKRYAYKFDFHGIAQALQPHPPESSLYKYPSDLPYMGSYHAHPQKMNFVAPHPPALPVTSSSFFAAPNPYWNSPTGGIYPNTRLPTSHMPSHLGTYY
Outline: as §1

ELF1 = ELF1 (Homo sapiens, UniProt P32519 1-619); settings: protein: recombinant; tags: N-terminal GST; dsDNA, one strand shown
Outline: as §1

EHF = target: T5, EHF (Homo sapiens, UniProt Q9NZC4 1-300); settings: protein: recombinant; tags: N-terminal GST; dsDNA, one strand shown
T5 sequence: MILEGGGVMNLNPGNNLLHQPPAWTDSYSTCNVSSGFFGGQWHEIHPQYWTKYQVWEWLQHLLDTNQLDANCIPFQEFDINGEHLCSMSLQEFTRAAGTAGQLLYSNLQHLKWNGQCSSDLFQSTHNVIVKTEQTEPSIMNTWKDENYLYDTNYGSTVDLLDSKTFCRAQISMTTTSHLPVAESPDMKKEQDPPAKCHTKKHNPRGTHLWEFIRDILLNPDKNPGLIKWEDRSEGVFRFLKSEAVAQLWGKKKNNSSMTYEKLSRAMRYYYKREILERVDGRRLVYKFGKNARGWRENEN
Outline: as §1

SPI1 = SPI1 (Homo sapiens, UniProt P17947 1-270); settings: protein: recombinant; tags: N-terminal GST; dsDNA, one strand shown
Outline: as §1

SPIB = SPIB (Homo sapiens, UniProt Q01892 1-262); settings: protein: recombinant; tags: N-terminal GST; dsDNA, one strand shown
Outline: as §1

ELK3 = target: T6, ELK3 (Homo sapiens, UniProt P41970 1-407); settings: protein: recombinant; tags: N-terminal GST; dsDNA, one strand shown
T6 sequence: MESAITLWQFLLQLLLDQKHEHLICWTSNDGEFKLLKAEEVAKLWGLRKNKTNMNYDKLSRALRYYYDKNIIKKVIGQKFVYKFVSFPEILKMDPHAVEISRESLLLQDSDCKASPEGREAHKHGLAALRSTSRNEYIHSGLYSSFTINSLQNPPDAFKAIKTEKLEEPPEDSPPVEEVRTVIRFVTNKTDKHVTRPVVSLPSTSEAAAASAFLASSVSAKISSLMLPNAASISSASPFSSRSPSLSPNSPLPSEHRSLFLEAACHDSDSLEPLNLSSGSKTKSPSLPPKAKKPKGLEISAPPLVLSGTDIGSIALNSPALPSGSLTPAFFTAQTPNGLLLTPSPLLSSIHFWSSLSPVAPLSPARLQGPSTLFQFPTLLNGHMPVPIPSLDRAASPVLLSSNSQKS
Outline: as §1

FEV = target: T7, FEV (Homo sapiens, UniProt Q99581 1-238); settings: protein: recombinant; tags: N-terminal GST; dsDNA, one strand shown
T7 sequence: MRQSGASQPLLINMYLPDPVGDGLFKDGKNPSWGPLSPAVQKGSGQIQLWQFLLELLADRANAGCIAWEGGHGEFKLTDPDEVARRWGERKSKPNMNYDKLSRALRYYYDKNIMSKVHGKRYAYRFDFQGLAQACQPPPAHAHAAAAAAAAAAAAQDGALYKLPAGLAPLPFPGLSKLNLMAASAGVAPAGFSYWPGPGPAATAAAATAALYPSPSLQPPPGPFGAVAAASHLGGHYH
Outline: as §1

ETV5 = ETV5 (Homo sapiens, UniProt P41161 1-510); settings: protein: recombinant; tags: N-terminal GST; dsDNA, one strand shown
Outline: as §1

HSF1 = HSF1 (Homo sapiens, UniProt Q00613 1-529); settings: protein: recombinant; tags: N-terminal GST; chain copies: 3; dsDNA, one strand shown
Outline: as §1

SPIC = target: T8, SPIC (Homo sapiens, UniProt Q8N5J4 1-248); settings: protein: recombinant; tags: N-terminal GST; dsDNA, one strand shown
T8 sequence: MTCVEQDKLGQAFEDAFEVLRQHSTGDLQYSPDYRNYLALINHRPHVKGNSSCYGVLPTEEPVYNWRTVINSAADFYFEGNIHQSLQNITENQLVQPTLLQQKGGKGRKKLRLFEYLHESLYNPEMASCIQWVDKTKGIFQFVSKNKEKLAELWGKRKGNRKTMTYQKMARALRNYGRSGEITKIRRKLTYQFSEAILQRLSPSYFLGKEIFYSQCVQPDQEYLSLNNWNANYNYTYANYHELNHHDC
Outline: as §1

ELF4 = ELF4 (Homo sapiens, UniProt Q99607 1-663); settings: protein: recombinant; tags: N-terminal GST; dsDNA, one strand shown
Outline: as §1

ELK4 = target: T9, ELK4 (Homo sapiens, UniProt P28324-2 1-405); settings: protein: recombinant; tags: N-terminal GST; dsDNA, one strand shown
T9 sequence: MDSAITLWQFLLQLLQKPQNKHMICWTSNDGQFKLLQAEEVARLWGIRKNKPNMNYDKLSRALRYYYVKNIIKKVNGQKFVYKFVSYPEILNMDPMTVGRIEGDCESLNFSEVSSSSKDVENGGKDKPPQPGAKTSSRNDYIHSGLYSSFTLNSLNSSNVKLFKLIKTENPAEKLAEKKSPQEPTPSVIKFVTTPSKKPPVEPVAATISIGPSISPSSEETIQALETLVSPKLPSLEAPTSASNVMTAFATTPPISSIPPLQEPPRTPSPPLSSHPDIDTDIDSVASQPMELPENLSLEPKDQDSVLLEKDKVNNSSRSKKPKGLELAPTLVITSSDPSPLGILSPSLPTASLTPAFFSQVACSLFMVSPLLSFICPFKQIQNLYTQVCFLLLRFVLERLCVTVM
Outline: as §1

ETV2 = target: T10, ETV2 (Homo sapiens, UniProt O00321 1-342); settings: protein: recombinant; tags: N-terminal GST; dsDNA, one strand shown
T10 sequence: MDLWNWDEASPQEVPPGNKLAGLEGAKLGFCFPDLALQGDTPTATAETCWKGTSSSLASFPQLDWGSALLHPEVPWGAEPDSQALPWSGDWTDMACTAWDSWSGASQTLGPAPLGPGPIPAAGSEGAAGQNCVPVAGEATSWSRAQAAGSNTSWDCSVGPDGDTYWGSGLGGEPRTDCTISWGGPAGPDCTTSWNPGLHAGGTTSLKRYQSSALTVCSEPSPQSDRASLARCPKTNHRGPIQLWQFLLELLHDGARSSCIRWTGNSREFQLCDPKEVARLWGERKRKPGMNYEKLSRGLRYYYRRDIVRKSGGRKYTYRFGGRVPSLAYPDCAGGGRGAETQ
Outline: as §1

ELF3 = target: T11, ELF3 (Homo sapiens, UniProt P78545 1-371); settings: protein: recombinant; tags: N-terminal GST; dsDNA, one strand shown
T11 sequence: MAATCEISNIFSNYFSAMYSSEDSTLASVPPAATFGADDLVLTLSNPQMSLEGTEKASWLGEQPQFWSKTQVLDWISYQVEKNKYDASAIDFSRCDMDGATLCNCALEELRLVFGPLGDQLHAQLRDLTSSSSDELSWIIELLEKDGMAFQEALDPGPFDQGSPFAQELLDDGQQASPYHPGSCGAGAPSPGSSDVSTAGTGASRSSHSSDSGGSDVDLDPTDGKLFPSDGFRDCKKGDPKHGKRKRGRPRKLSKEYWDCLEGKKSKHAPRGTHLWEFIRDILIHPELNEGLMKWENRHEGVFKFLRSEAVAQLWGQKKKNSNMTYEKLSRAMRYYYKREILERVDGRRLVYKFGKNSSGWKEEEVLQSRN
Outline: as §1

CRX = CRX (Homo sapiens, UniProt O43186 1-299); settings: protein: recombinant; tags: N-terminal GST; dsDNA, one strand shown
Outline: as §1

ETV1 = ETV1 (Homo sapiens, UniProt P50549 1-477); settings: protein: recombinant; tags: N-terminal GST; dsDNA, one strand shown
Outline: as §1

Chain of CRX (O43186 whole entry): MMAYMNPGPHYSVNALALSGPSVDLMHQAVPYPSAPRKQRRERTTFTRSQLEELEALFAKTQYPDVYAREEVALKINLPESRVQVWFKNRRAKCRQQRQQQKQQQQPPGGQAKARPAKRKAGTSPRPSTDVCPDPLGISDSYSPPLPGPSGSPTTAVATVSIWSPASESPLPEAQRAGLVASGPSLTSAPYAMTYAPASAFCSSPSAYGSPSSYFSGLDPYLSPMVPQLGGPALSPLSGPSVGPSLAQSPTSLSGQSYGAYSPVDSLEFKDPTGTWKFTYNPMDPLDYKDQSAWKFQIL
Chain of ELF4 (Q99607 whole entry): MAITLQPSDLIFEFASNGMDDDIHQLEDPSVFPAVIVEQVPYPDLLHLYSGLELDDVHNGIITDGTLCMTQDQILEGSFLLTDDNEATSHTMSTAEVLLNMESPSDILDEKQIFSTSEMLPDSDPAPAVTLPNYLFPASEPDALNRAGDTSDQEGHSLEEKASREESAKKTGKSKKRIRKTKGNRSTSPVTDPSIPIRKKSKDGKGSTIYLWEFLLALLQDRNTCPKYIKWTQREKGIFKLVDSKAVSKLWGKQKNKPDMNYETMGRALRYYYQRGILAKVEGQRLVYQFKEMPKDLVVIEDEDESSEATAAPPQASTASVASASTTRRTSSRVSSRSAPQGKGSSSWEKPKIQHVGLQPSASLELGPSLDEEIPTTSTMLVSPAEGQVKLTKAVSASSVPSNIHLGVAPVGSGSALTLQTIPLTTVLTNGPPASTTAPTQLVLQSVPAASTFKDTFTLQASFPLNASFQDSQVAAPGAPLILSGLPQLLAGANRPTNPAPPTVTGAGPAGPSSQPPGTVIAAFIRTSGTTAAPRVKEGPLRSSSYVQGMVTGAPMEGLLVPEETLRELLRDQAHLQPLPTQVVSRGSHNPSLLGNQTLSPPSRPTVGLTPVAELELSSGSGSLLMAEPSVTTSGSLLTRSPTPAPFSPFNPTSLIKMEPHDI
Chain of ETV1 (P50549 whole entry): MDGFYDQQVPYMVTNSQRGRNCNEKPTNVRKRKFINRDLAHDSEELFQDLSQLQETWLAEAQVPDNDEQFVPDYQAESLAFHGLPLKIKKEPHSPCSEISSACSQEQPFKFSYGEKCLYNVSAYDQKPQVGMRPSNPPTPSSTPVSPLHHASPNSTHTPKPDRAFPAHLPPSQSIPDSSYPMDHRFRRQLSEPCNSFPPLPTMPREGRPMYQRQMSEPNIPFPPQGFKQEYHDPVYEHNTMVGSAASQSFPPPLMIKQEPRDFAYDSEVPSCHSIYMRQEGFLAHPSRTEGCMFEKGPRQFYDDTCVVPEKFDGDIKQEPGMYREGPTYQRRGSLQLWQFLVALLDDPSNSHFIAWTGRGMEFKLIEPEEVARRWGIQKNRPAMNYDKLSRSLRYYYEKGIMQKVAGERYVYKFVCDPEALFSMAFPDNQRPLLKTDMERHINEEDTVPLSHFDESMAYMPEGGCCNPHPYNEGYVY
Chain of ETV5 (P41161 whole entry): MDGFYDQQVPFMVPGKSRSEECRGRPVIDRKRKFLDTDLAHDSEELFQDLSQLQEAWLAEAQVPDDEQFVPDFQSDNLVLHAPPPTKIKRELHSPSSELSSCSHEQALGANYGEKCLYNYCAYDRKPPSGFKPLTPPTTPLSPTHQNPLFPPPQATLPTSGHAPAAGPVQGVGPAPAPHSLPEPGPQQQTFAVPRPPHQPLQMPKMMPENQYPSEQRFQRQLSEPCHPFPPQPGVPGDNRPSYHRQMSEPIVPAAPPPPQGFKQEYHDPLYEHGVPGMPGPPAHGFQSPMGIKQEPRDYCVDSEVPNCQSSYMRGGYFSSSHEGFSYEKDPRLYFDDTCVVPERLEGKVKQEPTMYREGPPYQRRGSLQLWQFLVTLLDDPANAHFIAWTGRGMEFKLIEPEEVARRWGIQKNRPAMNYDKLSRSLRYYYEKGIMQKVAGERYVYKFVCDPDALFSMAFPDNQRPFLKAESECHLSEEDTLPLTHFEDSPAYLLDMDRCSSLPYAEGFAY
Chain of SPIB (Q01892 whole entry): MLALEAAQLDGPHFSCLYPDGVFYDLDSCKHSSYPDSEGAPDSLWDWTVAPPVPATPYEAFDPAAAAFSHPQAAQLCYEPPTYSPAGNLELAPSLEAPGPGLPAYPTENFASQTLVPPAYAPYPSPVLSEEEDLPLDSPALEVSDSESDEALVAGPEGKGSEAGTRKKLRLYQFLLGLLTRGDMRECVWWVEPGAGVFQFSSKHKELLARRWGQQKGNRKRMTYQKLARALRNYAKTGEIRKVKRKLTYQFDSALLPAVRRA
Chain of HSF1 (Q00613 whole entry): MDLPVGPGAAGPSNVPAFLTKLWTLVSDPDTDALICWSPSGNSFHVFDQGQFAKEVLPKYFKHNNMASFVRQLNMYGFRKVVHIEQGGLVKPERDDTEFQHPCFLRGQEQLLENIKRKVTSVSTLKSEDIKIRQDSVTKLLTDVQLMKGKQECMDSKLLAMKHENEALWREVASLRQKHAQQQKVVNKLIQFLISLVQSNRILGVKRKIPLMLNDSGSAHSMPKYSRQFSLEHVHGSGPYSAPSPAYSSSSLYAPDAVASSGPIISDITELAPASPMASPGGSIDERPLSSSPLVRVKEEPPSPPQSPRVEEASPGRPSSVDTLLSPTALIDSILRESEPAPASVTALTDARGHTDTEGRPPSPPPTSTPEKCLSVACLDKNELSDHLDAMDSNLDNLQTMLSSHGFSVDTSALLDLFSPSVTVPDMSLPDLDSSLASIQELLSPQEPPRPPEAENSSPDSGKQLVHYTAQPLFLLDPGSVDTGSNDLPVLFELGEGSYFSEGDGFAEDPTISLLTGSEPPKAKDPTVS
Chain of ELF1 (P32519 whole entry): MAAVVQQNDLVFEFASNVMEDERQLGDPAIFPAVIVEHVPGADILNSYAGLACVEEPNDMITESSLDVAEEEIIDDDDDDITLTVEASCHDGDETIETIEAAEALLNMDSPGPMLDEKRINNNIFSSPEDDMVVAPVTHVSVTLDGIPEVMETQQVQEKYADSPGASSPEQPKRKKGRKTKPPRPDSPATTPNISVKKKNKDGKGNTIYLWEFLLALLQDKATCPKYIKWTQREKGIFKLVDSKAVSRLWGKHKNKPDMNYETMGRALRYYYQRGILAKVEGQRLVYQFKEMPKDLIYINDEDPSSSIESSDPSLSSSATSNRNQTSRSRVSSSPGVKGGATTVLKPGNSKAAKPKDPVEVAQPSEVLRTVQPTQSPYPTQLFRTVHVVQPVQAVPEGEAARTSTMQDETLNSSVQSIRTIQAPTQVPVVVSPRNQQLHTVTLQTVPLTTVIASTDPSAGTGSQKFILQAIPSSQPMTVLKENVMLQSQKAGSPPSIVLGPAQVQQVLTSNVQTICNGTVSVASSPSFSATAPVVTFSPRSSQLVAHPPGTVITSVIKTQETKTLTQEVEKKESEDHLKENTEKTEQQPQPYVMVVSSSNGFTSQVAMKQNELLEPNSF

TTACTA
binding signal (FLI1): 1.34 fold enrichment (6-mer frequency, TF over GST control) | binding signal (ELK1): 1.31 fold enrichment (6-mer frequency, TF over GST control) | binding signal (GABPA): 1.36 fold enrichment (6-mer frequency, TF over GST control) | binding signal (ERG): 1.33 fold enrichment (6-mer frequency, TF over GST control) | binding signal (ELF1): 1.28 fold enrichment (6-mer frequency, TF over GST control) | binding signal (EHF): 1.23 fold enrichment (6-mer frequency, TF over GST control) | binding signal (SPI1): 1.27 fold enrichment (6-mer frequency, TF over GST control) | binding signal (SPIB): 1.36 fold enrichment (6-mer frequency, TF over GST control) | binding signal (ELK3): 1.31 fold enrichment (6-mer frequency, TF over GST control) | binding signal (FEV): 1.14 fold enrichment (6-mer frequency, TF over GST control) | binding signal (ETV5): 1.22 fold enrichment (6-mer frequency, TF over GST control) | binding signal (HSF1): 1.79 fold enrichment (6-mer frequency, TF over GST control) | binding signal (SPIC): 1.38 fold enrichment (6-mer frequency, TF over GST control) | binding signal (ELF4): 1.3 fold enrichment (6-mer frequency, TF over GST control) | binding signal (ELK4): 1.32 fold enrichment (6-mer frequency, TF over GST control) | binding signal (ETV2): 1.34 fold enrichment (6-mer frequency, TF over GST control) | binding signal (ELF3): 1.25 fold enrichment (6-mer frequency, TF over GST control) | binding signal (CRX): 2.18 fold enrichment (6-mer frequency, TF over GST control) | binding signal (ETV1): 1.23 fold enrichment (6-mer frequency, TF over GST control)
